Here are results for 38 molecules from PubChem BioAssay AID492948 (National Center for Advancing Translational Sciences (NCATS), 2010).

Structures are written as SMILES. Results filed as inconclusive are left out. Active and inactive are the calls of the source. The call rests on the fitted dose curve; in most records, active means well fitted activation curve with a large enough effect; inconclusive means small, poorly fitted or top-dose-only effect; inactive means no such curve, though single readings can be large or run the other way.
Potency means the concentration at half of the fitted maximal effect.

This test is described as follows: qHTS Assay for Agonists of the Relaxin Receptor RXFP1: V1B Hit Validation.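 Further: counter-screen in HEK293 cells expressing V1B rather than RXFP1 for selectivity; nearly all actives have a fitted effect of over 65% in size.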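 On activation: cAMP accumulation with PDE4 inhibitor Ro 20-1724 present during compound exposure.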 The following applies: HEK293 V1B cells, cAMP TR-FRET, 30 min; series mostly up to 115 µM. A digest of the protocol: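 Cells: HEK293, 2000/well. Cpd 30 min, 37C, 5% CO2, + PDE4 inhibitor Ro 20174. Lyse, HTRF cAMP, 30 min RT. Norm: buffer = 0%, porcine relaxin 29 nM = 100%.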
Regarding `Nc1c(Cl)cc(-c2[nH]c3cc(C(=O)NCCO)ccc3c(=O)c2O)cc1Cl`, the Potency is 34.6 µM (active). Consider `CC[n+]1ccc(/C=C/c2ccc(N(C)C)cc2)c2ccccc21`, for which the Potency entry was “inactive”. As to `CC(=O)Nc1ccc(NC(=O)CSc2ccc3nnc(-c4cccnc4)n3n2)cc1`, the Potency was 13.8 µM (active). As for `Cc1nn(CCCC(=O)NCc2ccc(F)cc2)c(=O)c2nccn12`, the Potency was 38.9 µM (active). In the case of `CCCn1c(SCC(=O)Nc2ccc(NC(C)=O)cc2)nc2c1c(=O)n(C)c(=O)n2C`, the Potency is 38.9 µM (active). For `O=C(Nc1ccccc1C(=O)NCc1ccco1)c1ccco1` the value was “inactive”. `NS(=O)(=O)c1ccc(CCNC(=O)C2CCN(c3ncnc4c3nc3n4CCCCC3)CC2)cc1`: the Potency is 38.9 µM (active). `CC(NC(=O)c1ccccc1NC(=O)c1ccco1)C(=O)O` (stereo not drawn): the Potency entry was “inactive”. Regarding `Cc1ccc(-n2c(=S)[nH]c3sc4c(c3c2=O)CCC4)cc1`, the Potency was 6.15 µM (active). In the case of `CN(C)CCCn1c(SCC(=O)Nc2nc(-c3cccc(Br)c3)cs2)nc2ccccc2c1=O`, the Potency entry was “inactive”.

Regarding `CC(C)(C)C(=O)Nc1ccccc1C(=O)NCc1ccco1`, the Potency entry is “inactive”.

With `CCOC(=O)c1sc(=NC(=O)c2ccc(S(=O)(=O)N(C)c3ccccc3)cc2)n(C)c1C`, the Potency is 30.8 µM (active). `CN(C)c1ccc(C(=S)N2CCN(S(=O)(=O)c3ccccc3)CC2)cc1`: the Potency entry was “inactive”. Take `O=C(Cn1cnc2c(nnn2-c2ccc(F)cc2)c1=O)NCC1CCCO1` (stereo not drawn): the Potency was 8.7 µM (active). With `Cc1noc(NS(=O)(=O)c2ccc(N3Cc4ccccc4C3=O)cc2)c1C`, the Potency was 11.9 µM (active). For `Cc1ccnc(NS(=O)(=O)c2ccc(N3C(=O)c4ccccc4C3=O)cc2)n1` the value was 14.9 µM (active); for `Nc1cc2ccncc2c2ccccc12`, “inactive”. For `CCc1ccc2n(-c3ccc(OC)cc3)c([S-])c(C(=O)Nc3cc(C)cc(C)c3)[n+]2c1` the value was 30.8 µM (active); for `O=c1c2ccccc2cnn1Cc1n[nH]c(=S)n1-c1ccc(F)c(Cl)c1`, 21.9 µM (active); for `Cc1cccn2c(=O)c(/C=C3\SC(=S)NC3=O)c(NCCCN3CCOCC3)nc12`, 4.35 µM (active). For `Cc1ccc(C(=O)Nc2cccc(C(F)(F)F)c2)cc1NC(=O)c1cnnc2ccccc12` the value was “inactive”.

Consider `CCOc1ccc(NC(=O)CSc2ccc3nnc(-c4cccnc4)n3n2)cc1`, for which the Potency was 38.9 µM (active).

On to `CN(CC(=O)Nc1ccccc1Cl)C(=O)COC(=O)Cc1c(F)cccc1Cl`, for which the Potency result was “inactive”. For `CCn1c(SCC(=O)Nc2ccc(NC(C)=O)cc2)nc2c1c(=O)n(C)c(=O)n2C`, the Potency is 30.9 µM (active). Consider `CC(C)n1cnc2c(N(C)c3cccc(Cl)c3)nc(N(CCO)CCO)nc21`, for which the Potency entry is “inactive”. In the case of `O=S(=O)(c1cccc(-c2cn3cccnc3n2)c1)N1CCOCC1`, the Potency was 19.5 µM (active). With `COc1ccc(CN2C(=O)c3cccnc3C2=O)cc1S(=O)(=O)NC1CCCCC1C` (stereo not drawn), the Potency is 38.9 µM (active).

On to `Cn1c(=O)c2c(ncn2CC(=O)N/N=C/c2cn[nH]c2-c2ccc(F)cc2)n(C)c1=O`, for which the Potency was 21.8 µM (active). For the molecule `Brc1ccc2ncnc(NCc3cccnc3)c2c1`, the Potency was 38.9 µM (active). With `O=C(Nc1ccccc1C(=O)N1CCOCC1)c1ccco1`, the Potency entry is “inactive”.

Take `CCN(CC)c1ccc(S(=O)(=O)N2CCOCC2)cc1NC(=O)CSc1nncn1C`: the Potency was 12.3 µM (active). For `CCCC(=O)Nc1ncnc2c1ncn2[C@@H]1O[C@@H]2COP(=O)(O)O[C@H]2[C@H]1OC(=O)CCC`, the Potency is 1.38 µM (active). Regarding `CCOP1(=O)OCC2OC(n3cnc4c(N)ncnc43)C(O)C2O1` (stereo not drawn), the Potency was 12.3 µM (active). For `O=C(Nc1ccccc1C(=O)Nc1ccccc1)c1ccco1` the value was “inactive”; for `Cc1ccc(CN(C)C(=O)c2ccc3c(c2)NC(=O)CS3)o1`, “inactive”; for `COC(=O)c1sc(N2C(=O)C(O)=C(C(=O)c3ccc(C)o3)C2c2ccc(F)cc2)nc1C` (stereo not drawn), 2.75 µM (active). Consider `Cc1cc(C)nc(NS(=O)(=O)c2ccc(NC(=O)c3nn(-c4ccccc4)ccc3=O)cc2)n1`, for which the Potency is 15.5 µM (active).

Consider `O=C(O)c1cc(-c2ccco2)nc2ccc(Br)cc12`, for which the Potency was 19.4 µM (active).
